Assay results as given in PubChem BioAssay (NCATS).
Records with an inconclusive call do not appear. The source made the active and inactive calls. The call rests on the fitted dose curve; in most records, active means well fitted curve in the direction sought with a large enough effect; inconclusive means small, poorly fitted or top-dose-only effect, or another doubt; inactive means no such curve, though single readings can be large; an effect the other way counts as inactive or inconclusive.

Assays:
[1] = SW1088 Cancer Cell Toxicity qHTS against the NCATS CANVASS Library (AID 1347350); conditions: SW1088 viability, CellTiter-Glo luminescence, 72 h; series mostly up to 76 µM; further: nearly all actives have a fitted effect of over 75% in size
Summary of the method: (§1)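 1000 cells/well; 4 h settle; 11-pnt titration; 72 h, 37 degrees C, 5% CO2; CellTiter-Glo, 15min RT; luminescence read.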

[2] = U-118MG Cancer Cell Toxicity qHTS against the NCATS CANVASS Library (AID 1347351); conditions: U-118MG viability, CellTiter-Glo luminescence, 72 h; series mostly up to 76 µM
Summary of the method: as §1

[3] = COV-362 Cancer Cell Toxicity qHTS against the NCATS CANVASS Library (AID 1347352); conditions: COV-362 viability, CellTiter-Glo luminescence, 72 h; series mostly up to 76 µM
Summary of the method: (§2)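 Toxicity was measured as CellTiter-Glo luminescence after 72 h exposure to an 11-point compound series. Compound was added to 1000 cells/well 4 h after seeding.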

[4] = A2780 Cisplatin Sensitive Ovarian Cancer Cell Toxicity qHTS against the NCATS CANVASS Library (AID 1347353); conditions: A2780 ovarian cancer viability, ATPLite luminescence, 72 h; at 91.4 µM (top of the series) unless noted; further: nearly all actives have a fitted effect of over 60% in size
Summary of the method: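 Cisplatin-sensitive A2780 ovarian cells (750/well) received compound in 11 concentrations, and were incubated 72 h at 37 °C. ATP content was measured by ATPLite luminescence; bortezomib served as control.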

[5] = UWB1.289-WTBRCA1 Cancer Cell Toxicity qHTS against the NCATS CANVASS Library (AID 1347354); conditions: UWB1.289-WTBRCA1 viability, CellTiter-Glo luminescence, 72 h; series mostly up to 76 µM
Summary of the method: as §2

[6] = HEK-293 Cancer Cell Toxicity qHTS against the NCATS CANVASS Library (AID 1347355); conditions: HEK-293 viability, CellTiter-Glo luminescence, 72 h; series mostly up to 91.4 µM; further: nearly all actives have a fitted effect of over 65% in size
Summary of the method: as §2

[7] = HPAF-II 24hr Apoptosis Induction qHTS against the NCATS CANVASS Library (AID 1347356); conditions: HPAF-II caspase-3/7 Caspase-Glo luminescence; series mostly up to 91.4 µM
Summary of the method: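 Caspase-Glo 3/7 luminescence, read after 15 min room-temperature development, measures apoptosis in HPAF-II cells treated 24 h at 37 degrees C with an 11-point concentration series; 500 cells/well; doxorubicin control.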

[8] = HEK293 18hr Apoptosis Induction qHTS against the NCATS CANVASS Library (AID 1347357); conditions: HEK293 caspase-3/7 Caspase-Glo luminescence; series mostly up to 91.4 µM
Summary of the method: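 Cells seeded at 500/well in DMEM + 10% FBS. Compounds pinned, 11 concentrations. 18 h, 37 degrees C/5% CO2. Caspase-Glo 3/7 added, 15 min RT dark, luminescence read.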

[9] = HPAF-II 12hr Apoptosis Induction qHTS against the NCATS CANVASS Library (AID 1347358); conditions: HPAF-II caspase-3/7 Caspase-Glo luminescence; series mostly up to 91.4 µM
Summary of the method: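 Caspase-3/7 activation by DEVD-substrate luminescence (Caspase-Glo 3/7, 15 min, room temperature) after a 12-hour compound exposure in 11 concentrations, of HPAF-II pancreatic cells seeded at 500/well in DMEM with 10% FBS.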

[10] = HEK293 24hr Apoptosis Induction qHTS against the NCATS CANVASS Library (AID 1347359); conditions: HEK293 caspase-3/7 activation, Caspase-Glo luminescence; series mostly up to 91.4 µM
Summary of the method: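 HEK293 cells (500/well, DMEM + 10% FBS) were exposed to compounds in an 11-point series for 24 hours at 37 degrees C, then caspase-3/7 activity was read by Caspase-Glo DEVD luciferase luminescence after 15 min.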

[11] = HPAF-II 18hr Apoptosis Induction qHTS against the NCATS CANVASS Library (AID 1347360); conditions: HPAF-II caspase-3/7 luminescence; series mostly up to 91.4 µM
Summary of the method: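 Seed HPAF-II cells at 500/well in DMEM + 10% FBS, pin-transfer compounds, incubate 18 hours at 37 degrees C/5% CO2, add Caspase-Glo 3/7 reagent, wait 15 min, read luminescence.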

[12] = HEK293 12hr Apoptosis Induction qHTS against the NCATS CANVASS Library (AID 1347361); conditions: HEK293 caspase-3/7 Caspase-Glo luminescence; series mostly up to 91.4 µM
Summary of the method: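 Cells are seeded, dosed with an 11-point compound series and incubated 12 hours. Caspase-3/7 activity is detected by luminescent DEVD-substrate reagent after 15 minutes at room temperature.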

[13] = test system: NAD(P)H diaphorase (Clostridium kluyveri); experiment: Diaphorse counterscreen qHTS: Assay Interference Panel against the NCATS CANVASS Library (AID 1347362); conditions: Diaphorase enzyme, resazurin to resorufin fluorescence; series mostly up to 57.5 µM
Summary of the method: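 Clostridium kluyveri diaphorase in PBS with 0.01% Tween-20 was preincubated 15 min at room temperature in the dark with compounds (11-point series). Resorufin fluorescence (ex 525/20, em 598/25) was read 5 min after adding resazurin/NADH.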

[14] = molecular target: Luciferin 4-monooxygenase (Photinus pyralis) (UniProt P08659); experiment: Firefly luciferase counterscreen qHTS: Assay Interference Panel against the NCATS CANVASS Library (AID 1347363); conditions: purified firefly luciferase, luminescence inhibition, 5 min; series mostly up to 57.5 µM
Summary of the method: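 Purified P. pyralis luciferase was added to compounds (11-point series) preincubated 15 min at room temperature with substrate containing 0.013 mM D-luciferin and 0.013 mM ATP; luminescence was read after 5 min.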

[15] = KB-8-5-11 Cancer Cell Toxicity qHTS against the NCATS CANVASS Library (AID 1347364); conditions: KB-8-5-11 MDR cells viability, CellTiter-Glo, 72 h; series mostly up to 91.4 µM; further: nearly all actives have a fitted effect of over 75% in size
Summary of the method: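 Viability read as CellTiter-Glo luminescence after 72 h at 37 °C, 5% CO2. 11-point compound series on 500 KB-8-5-11 cells/well in DMEM/10% FBS. Follow-up plating included 1 uM tariquidar in the medium.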

[16] = SDT Cancer Cell Toxicity qHTS against the NCATS CANVASS Library (AID 1347365); conditions: SDT dog glioma viability, ATP luminescence, 72 h; series mostly up to 91.4 µM;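 further: SDT canine glioma cells 500 per well in 1536 well plates; nearly all actives have a fitted effect of over 60% in size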
Summary of the method: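 Cytotoxicity taken from CellTiterGlo ATP luminescence after 72 hr at 37C, 5% CO2. Canine glioma line SDT, 500 cells/well, treated at 11 concentrations; bortezomib dose series as control.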

[17] = KB-3-1 Cancer Cell Toxicity qHTS against the NCATS CANVASS Library (AID 1347366); conditions: KB-3-1 viability, CellTiter-Glo luminescence, 72 h; series mostly up to 91.4 µM; further: nearly all actives have a fitted effect of over 75% in size
Summary of the method: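 Luminescence from CellTiter-Glo (10 min, room temperature) measured KB-3-1 viability after 72 hr compound exposure at 37C. Cells were seeded at 500/well and tested in an 11-point series.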

[18] = qHTS for ATAD5 Agonist screened against the NCATS CANVASS Library (AID 1347367); conditions: HEK293T ATAD5-luciferase reporter, luminescence, 16 h; series mostly up to 91.4 µM;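 further: luciferase reporter driven by ATAD5 which rises upon DNA damage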
Summary of the method: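 HEK293T-ATAD5 luc reporter; 2000 cells/well; 5hr settle; cpd 11-pt qHTS; 16hr 37C 5% CO2 dark; viability by CellTiter-Fluor (AFC fluorescence); then luciferase luminescence, 30min RT.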

[19] = G06 Cancer Cell Toxicity qHTS against the NCATS CANVASS Library (AID 1347368); conditions: G06 dog glioma cells, viability ATP luminescence, 72 h; series mostly up to 91.4 µM; further: nearly all actives have a fitted effect of over 60% in size
Summary of the method: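 Viability measured by CellTiterGlo ATP luminescence after 72 hr at 37C, 5% CO2. Canine G06 glioma cells plated at 500/well. Compounds tested as 11-point qHTS titrations.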

[20] = MCF7 Cancer Cell Toxicity qHTS against the NCATS CANVASS Library (AID 1347369); conditions: MCF7 viability, ATP luminescence (CellTiter-Glo), 72 h; series mostly up to 91.3 µM
Summary of the method: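 Cells seeded at 500/well, then compound pinned. Plates incubated 72 hr at 37C, 5% CO2. CellTiterGlo added; luminescence read.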

Measured: outcome

Chain of Luciferin 4-monooxygenase (Photinus pyralis) (P08659 whole entry, looked up): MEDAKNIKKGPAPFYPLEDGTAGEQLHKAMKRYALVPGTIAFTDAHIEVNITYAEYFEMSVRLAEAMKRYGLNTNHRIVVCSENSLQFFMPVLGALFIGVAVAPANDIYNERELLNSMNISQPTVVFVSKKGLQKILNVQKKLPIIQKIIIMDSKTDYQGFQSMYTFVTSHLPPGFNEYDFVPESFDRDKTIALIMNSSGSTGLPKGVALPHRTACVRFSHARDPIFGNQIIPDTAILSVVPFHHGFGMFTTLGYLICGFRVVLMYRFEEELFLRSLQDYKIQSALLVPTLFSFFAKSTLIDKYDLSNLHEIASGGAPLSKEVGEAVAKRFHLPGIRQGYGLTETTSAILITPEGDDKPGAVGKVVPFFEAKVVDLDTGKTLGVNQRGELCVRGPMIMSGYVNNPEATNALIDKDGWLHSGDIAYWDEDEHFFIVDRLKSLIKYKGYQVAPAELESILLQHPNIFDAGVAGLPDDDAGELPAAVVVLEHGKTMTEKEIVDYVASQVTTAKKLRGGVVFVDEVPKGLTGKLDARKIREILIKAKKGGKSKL

O=C1C[C@@H]2OCC=C3CN4CC[C@]56c7ccccc7N1[C@H]5[C@H]2[C@H]3C[C@H]46
inactive: all assays above

COc1ccc2[nH]cc(CCN)c2c1
inactive: [1] | [2] | [3] | [4] inactive [at 46.1 µM] | [5] | [6] | [7] | [8] | [9] | [10] | [11] | [12] | [13] | [14] | [15] | [17] | [18] | [19] | [20]
